# Measured values reported in PubChem BioAssay (NCATS).
# Records with an inconclusive call do not appear. Entries that show only a call come without a potency. Activity calls are given as the source filed them. The call rests on the fitted dose curve; in most records, active means well fitted inhibition curve with a large enough effect; inconclusive means small, poorly fitted or top-dose-only effect; inactive means flat fitted curve, though single readings scatter.
# Legend:
# Assay in all cases: qHTS profiling for inhibitors of Plasmodium falciparum proliferation (AID 504749); further: nearly all actives have a fitted effect of over 60% in size
# Settings in all cases: P. falciparum in erythrocytes, SYBR Green DNA, 72 h; series mostly up to 28.7 µM
# [1] = tested on: N140
# Procedure, shortened: (§1)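 P. falciparum-infected erythrocytes (0.3% parasitemia, 2.5% hematocrit) incubated with compound 72 h at 37 C, 5% CO2. Parasite DNA detected by SYBR Green after lysis, overnight at room temperature; normalised to 0.29 uM artemisinin and DMSO.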
# [2] = tested on: P94_40
# Procedure, shortened: as §1
# [3] = tested on: PAD
# Procedure, shortened: as §1
# [4] = tested on: PC15
# Procedure, shortened: as §1
# [5] = tested on: PC26
# Procedure, shortened: as §1
# [6] = tested on: PC49
# Procedure, shortened: as §1
# [7] = tested on: SC27B
# Procedure, shortened: as §1
# [8] = tested on: TAB109
# Procedure, shortened: as §1
# [9] = tested on: TAB113
# Procedure, shortened: as §1
# [10] = tested on: P93_24
# Procedure, shortened: as §1
# Potency means the concentration at half of the fitted maximal effect.
SMILES,Potency [1],Potency [2],Potency [3],Potency [4],Potency [5],Potency [6],Potency [7],Potency [8],Potency [9],Potency [10]
CC(C)NC[C@H](O)COc1ccc(CC(N)=O)cc1,inactive,inactive,inactive,inactive,inactive,inactive,inactive,inactive,inactive,
CCCCCCCCCCCCCCCCCCOC[C@H](COP(=O)([O-])OCC[N+](C)(C)C)OC,inactive,inactive,inactive,inactive,,inactive,inactive,inactive,inactive,inactive
CC(O)C(O)[C@H]1CNc2nc(N)[nH]c(=O)c2N1 (stereo partly specified),inactive,inactive,inactive,inactive,inactive,inactive,inactive,inactive,inactive,inactive
CN1C2CCC1CC(OC(c1ccccc1)c1ccccc1)C2 (stereo unspecified),inactive,,,,,2 µM (active),inactive,,inactive,
CCCCCCCCCCCCCCC[C@H](O)[C@H](N)CO,inactive,inactive,inactive,inactive,inactive,inactive,inactive,inactive,inactive,inactive
c1ccc(C2CN3CCSC3=N2)cc1 (stereo unspecified),3.98 µM (active),3.55 µM (active),7.94 µM (active),2.82 µM (active),15.1 µM (active),,10 µM (active),4.47 µM (active),11.2 µM (active),2.82 µM (active)
